Some test systems named below: DU-145 prostate; K-562 leukemia; MALME-3M melanoma; MDA-MB-231 breast; RXF 393 renal; SF-268 CNS; SF-295 CNS; SF-539 CNS; UACC-257 melanoma; M14 melanoma.
Holding throughout (assay): NCI-60 one-dose screen, 48 h (100 = growth as untreated, 0 = no growth, -100 = all killed)
Settings in all cases: 10 µM unless noted

Each structure is given as a SMILES string. This is part of a sample that, as a whole, favours compounds with a hit. Of some 83,000 tested, about 20% had one in any assay.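 Cells were grown in 96-well plates and exposed to the test compound at a single concentration for 48 hours; results are reported as percent growth, with values below 10 considered active.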 Values without a mark were called inactive. The source made the active and inactive calls.

As to `COC(=O)c1[nH]nc2c1C1(C(=O)N(C)c3ccccc31)C(C#N)=C(N)O2` (stereo unspecified), the growth in the assay on DU-145 prostate was 102%; in the assay with K-562 leukemia it was 113%; in the assay with MALME-3M melanoma, 103%; in the assay with MDA-MB-231 breast, 107%; in the assay with RXF 393 renal, 114%; with SF-268 CNS it was 97.3%. Also, the growth with SF-295 CNS is 118%; in the assay on SF-539 CNS it was 96.5%; with UACC-257 melanoma, 103%; with M14 melanoma, 104%.

As to `C=C(C=O)[C@@H]1CC[C@]2(CO)CC[C@]3(C)[C@H](CC[C@@H]4[C@@]5(C)CCCNC(C)(C)[C@@H]5CC[C@]43C)[C@@H]12`, the growth in the assay with DU-145 prostate is 53%; with K-562 leukemia, -1.23% (active); in the assay with MALME-3M melanoma, 67%; in the assay on MDA-MB-231 breast it was 90.8%; in the assay with RXF 393 renal it was 94.2%; in the assay on SF-268 CNS, 83.9%. Moreover, the growth with SF-295 CNS is 83.1%; in the assay on SF-539 CNS, 71.8%; in the assay with UACC-257 melanoma it was 72.3%; in the assay with M14 melanoma, 61.3%.

Regarding `Cc1occc1-c1nc2s/c(=C/c3ccc(-c4cc(C(F)(F)F)ccc4Cl)o3)c(=O)n2n1`, the growth was 103% in the assay with DU-145 prostate; 105% in the assay with K-562 leukemia; 98.5% in the assay with MALME-3M melanoma; 104% in the assay with MDA-MB-231 breast; 108% in the assay with RXF 393 renal; 97.2% with SF-268 CNS. Moreover, the growth with SF-295 CNS is 99.7%; with SF-539 CNS, 103%; in the assay with UACC-257 melanoma it was 105%; in the assay on M14 melanoma it was 97.1%.

With `O=c1[nH]c(Sc2sc3ccc(Cl)cc3c2CBr)nc(=S)[nH]1`, the growth was 33.9% with DU-145 prostate; 12% with K-562 leukemia; 27.4% in the assay on MALME-3M melanoma; 35.9% in the assay with MDA-MB-231 breast; 9.12% (active) with RXF 393 renal; 48.9% in the assay with SF-268 CNS. Besides, the growth in the assay with SF-295 CNS was 23%; in the assay on SF-539 CNS, 32.1%; with UACC-257 melanoma, 44.1%; in the assay with M14 melanoma, 27.6%.

As for `C#CCNC1CCC(c2csc(C#C)n2)=C1C` (stereo unspecified), the growth in the assay with DU-145 prostate is 67.6%; with K-562 leukemia it was 63%; in the assay on MALME-3M melanoma, -78.3% (active); in the assay on MDA-MB-231 breast it was 8.61% (active); in the assay on RXF 393 renal, 117%; in the assay on SF-268 CNS, 78.1%. Also, the growth is -28.2% (active) in the assay with SF-295 CNS, -92.4% (active) in the assay with SF-539 CNS and 80.1% in the assay with UACC-257 melanoma.

As to `CCC(NC(c1cc2cccc3ccc4cccc1c4c32)c1nnnn1C(C)(C)C)C1CCCCC1` (stereo unspecified), the growth with DU-145 prostate was 69.7%; with K-562 leukemia, 35.2%; in the assay with MALME-3M melanoma, 83.5%; with MDA-MB-231 breast, 55.9%; with RXF 393 renal, 69.8%; in the assay with SF-268 CNS, 74.6%. Further, the growth with SF-295 CNS was 63.5%; in the assay with SF-539 CNS, 63.2%; with UACC-257 melanoma, 38.6%; with M14 melanoma, 80.5%.

Turning to `CNC(=O)c1cc(N2CCc3cc(NC(=O)Nc4ccc(Cl)c(C(F)(F)F)c4)ccc32)ccn1`, the growth with DU-145 prostate is 63.6%; in the assay with K-562 leukemia it was 33.7%; with MALME-3M melanoma it was 64.5%; with MDA-MB-231 breast, 67.2%; in the assay on RXF 393 renal, -8.94% (active); with SF-268 CNS, 70.1%. The growth is 26.5% in the assay on SF-295 CNS, 48.8% in the assay on SF-539 CNS and 72.7% in the assay on UACC-257 melanoma.

Turning to `Cn1cc(-c2cc(N)n3nc(-c4cn(C)c5ccccc45)cc3n2)c2ccccc21`, the growth in the assay on DU-145 prostate is 88.1%; with K-562 leukemia it was 7.81% (active); in the assay with MALME-3M melanoma it was 84%; in the assay on MDA-MB-231 breast, 76.4%; in the assay on RXF 393 renal, 95.6%; in the assay on SF-268 CNS it was 100%. Also, the growth in the assay on SF-295 CNS is 95.9%; in the assay on SF-539 CNS it was 84.1%; in the assay with UACC-257 melanoma, 107%; with M14 melanoma, 32.1%.

With `O=C(CCC(=O)N1CCOCC1)OCCCCCCSc1ccc([N+](=O)[O-])c2nonc12`, the growth in the assay on DU-145 prostate was -91.9% (active); in the assay on K-562 leukemia it was 6.53% (active); with MALME-3M melanoma it was -81.2% (active); in the assay on MDA-MB-231 breast it was -39.8% (active); with RXF 393 renal, -62% (active); in the assay on SF-268 CNS, -9.47% (active). The growth in the assay with SF-295 CNS is -12.5% (active); with SF-539 CNS, -88.4% (active); in the assay on UACC-257 melanoma it was -25.7% (active).

For `O=C(c1ccc(O)c(C(=O)N2Cc3ccc(OCCC[P+](c4ccccc4)(c4ccccc4)c4ccccc4)cc3C2)c1)N1Cc2cccc(F)c2C1`, the growth is 99% in the assay with DU-145 prostate; 27.1% with K-562 leukemia; 73.2% in the assay on MALME-3M melanoma; 92.9% in the assay on MDA-MB-231 breast; 96.4% in the assay with RXF 393 renal; 92.7% with SF-268 CNS. The growth in the assay on SF-295 CNS is 84.9%; in the assay with SF-539 CNS it was 55.6%; in the assay on UACC-257 melanoma it was 48.5%; in the assay with M14 melanoma, 95.1%.

In the case of `CNC(=O)c1cc(-c2ccc(NC(=S)Nc3cc(C(F)(F)F)cc(C(F)(F)F)c3)cc2)nc2cccnc12`, the growth in the assay with DU-145 prostate is 84.9%; with K-562 leukemia, 94.9%; with MALME-3M melanoma, 99.2%; with MDA-MB-231 breast, 88.7%; in the assay on RXF 393 renal it was 41.1%; in the assay on SF-268 CNS, 88.2%. Besides, the growth in the assay with SF-295 CNS is 89.9%; in the assay with SF-539 CNS it was 92.1%; in the assay with UACC-257 melanoma it was 102%; in the assay on M14 melanoma, 98.5%.

In the case of `COc1ccc(N2C(=O)c3cc(Cl)ccc3NC2SCc2ccccc2)cc1` (stereo unspecified), the growth is 106% with DU-145 prostate; 88.9% with K-562 leukemia; 99.2% in the assay on MALME-3M melanoma; 85.1% with MDA-MB-231 breast; 101% in the assay with RXF 393 renal; 98.3% with SF-268 CNS. In addition, the growth in the assay on SF-295 CNS is 102%; with SF-539 CNS it was 98.7%; with UACC-257 melanoma, 97.7%.

For `COc1ccc([C@@H]2[C@@H](O)C(=O)N2c2cc(OC)c(OC)c(OC)c2)cc1F`, the growth was 12.3% in the assay on DU-145 prostate; 8.16% (active) in the assay with K-562 leukemia; 64.1% with MALME-3M melanoma; 21.3% in the assay on MDA-MB-231 breast; 24.9% with RXF 393 renal; 32% in the assay with SF-268 CNS. In addition, the growth in the assay on SF-295 CNS is 5.85% (active); in the assay with SF-539 CNS it was -0.902% (active); in the assay on UACC-257 melanoma, 58.6%; in the assay with M14 melanoma, 3.94% (active).

The values are drawn from PubChem BioAssay (NCI).
